Targets with a hit are over-represented here; the source holds about 7,900 in all. About 0.6% of all pairs of compound and target were hits. A number with no mark means an inactive call.
How the values were obtained:
Experiment in all cases: log2 fold change, soluble protein after heating vs DMSO (PISA); higher = thermal stabilisation; K562 cells, 10 uM, 30 min; active = over 0.2 and 3.5 SD of the protein, either way, in both replicates (recomputed)
IRAK-1-4 Inhibitor I = compound: C1COCCN1CCN2C3=CC=CC=C3N=C2NC(=O)C4=CC(=CC=C4)[N+](=O)[O-] [IRAK-1-4 Inhibitor I]
In short: (§1)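 Thermal stability values are relative to control samples and come from duplicates. They are expressed as log2 fold changes. For measurement, K562 cells (2×10^6 cells/mL) received 10 μM compound for 30 min, and aliquots were heated for 3 min over 48°C-58°C, pooled, and extracted at 4°C in PBS with 0.5% NP-40. Soluble protein, the supernatant after 21,000xg for 90 min, was quantified by TMTpro 16plex LC-MS/MS with equalised channel sums.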

ibrutinib = compound: C=CC(=O)N1CCC[C@@H](n2nc(-c3ccc(Oc4ccccc4)cc3)c3c(N)ncnc32)C1 [ibrutinib]
In short: as §1

[1] = compound: CC(=O)c1cnc2ccc(-c3cc(Cl)c(O)c(Cl)c3)nc2c1N[C@H]1CC[C@H](CN(C)C)CC1
In short: as §1

ralimetinib = compound: CC(C)(C)Cn1c(N)nc2ccc(-c3[nH]c(C(C)(C)C)nc3-c3ccc(F)cc3)nc21 [ralimetinib]
In short: as §1

[2] = compound: CC(C)(O)CC(=O)NCCn1ccc2ncnc(Nc3ccc(Oc4cccc(C(F)(F)F)c4)c(Cl)c3)c21
In short: as §1

[3] = compound: CC(C)C1=C2N=C(C=C(N2N=C1)NCC3=CC=CC=C3)NCCCCCCN
In short: as §1

[4] = compound: CC(C)C[C@@H](C=O)NC(=O)[C@H](CC(C)C)NC(=O)[C@H](CC(C)C)NC(=O)OCc1ccccc1
In short: as §1

pinometostat = compound: CC(C)N(C[C@H]1O[C@@H](n2cnc3c(N)ncnc32)[C@H](O)[C@@H]1O)[C@H]1C[C@@H](CCc2nc3cc(C(C)(C)C)ccc3[nH]2)C1 [pinometostat]
In short: as §1

[5] = compound: CC1=C(C(CC(=O)N1)C2=CC=C(C=C2)C(F)(F)F)C(=O)NC3=C(C=C4C(=C3)C=NN4)F
In short: as §1

[6] = compound: CC1=C(C2=C(C=C1)C(=O)C3=CC=CC=C3N2CCCN)C
In short: as §1

[7] = compound: CC1=C(C=C(C=C1)NC(=O)C2=CC(=CC=C2)C(C)(C)C#N)NC3=CC4=C(C=C3)N=CN(C4=O)C
In short: as §1

[8] = compound: CC1=C(C=C(C=C1)NC(=O)C2=CC(=CC=C2)N(C)C)NC(=O)C3=CC=C(C=C3)O
In short: as §1

[9] = compound: CC1=CC=C(C=C1)SC2=C3C=C(SC3=CN=C2)C(=O)N
In short: as §1

[10] = compound: CC1=NC(=CC=C1)C2=C(N=C(N2)C(C)(C)C)C3=CC4=NC=CN=C4C=C3
In short: as §1

Nexturastat A = compound: CCCCN(Cc1ccc(C(=O)NO)cc1)C(=O)Nc1ccccc1 [Nexturastat A]
In short: as §1

vemurafenib = compound: CCCS(=O)(=O)Nc1ccc(F)c(C(=O)c2c[nH]c3ncc(-c4ccc(Cl)cc4)cc23)c1F [vemurafenib]
In short: as §1

[11] = compound: CCCS(=O)(=O)Nc1ccc(F)c(C(=O)c2c[nH]c3ncc(Cl)cc23)c1F
In short: as §1

[12] = compound: CCCc1cc(C)[nH]c(=O)c1CNC(=O)c1cc(-c2ccnc(N3CCN(C)CC3)c2)cc2c1cnn2C(C)C
In short: as §1

givinostat = compound: CCN(CC)Cc1ccc2cc(COC(=O)Nc3ccc(C(=O)NO)cc3)ccc2c1 [givinostat]
In short: as §1

barasertib = compound: CCN(CCCOc1ccc2c(Nc3cc(CC(=O)Nc4cccc(F)c4)[nH]n3)ncnc2c1)CCOP(=O)(O)O [barasertib]
In short: as §1

Sequence of UniProt Q9NRY5 (Q9NRY5 whole entry, looked up): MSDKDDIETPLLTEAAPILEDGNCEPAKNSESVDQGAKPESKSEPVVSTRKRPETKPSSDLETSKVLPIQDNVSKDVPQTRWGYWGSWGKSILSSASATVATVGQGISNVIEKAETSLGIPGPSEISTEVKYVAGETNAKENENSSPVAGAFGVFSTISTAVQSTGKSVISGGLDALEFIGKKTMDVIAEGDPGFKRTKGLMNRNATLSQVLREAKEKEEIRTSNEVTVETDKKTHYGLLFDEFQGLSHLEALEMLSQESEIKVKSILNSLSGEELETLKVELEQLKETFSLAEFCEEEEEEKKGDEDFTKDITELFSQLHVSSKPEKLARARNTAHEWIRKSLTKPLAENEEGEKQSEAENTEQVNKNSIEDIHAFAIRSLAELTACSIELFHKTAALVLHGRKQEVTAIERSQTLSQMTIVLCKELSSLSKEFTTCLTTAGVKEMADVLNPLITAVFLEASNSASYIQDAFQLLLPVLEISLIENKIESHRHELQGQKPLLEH
Sequence of UniProt P00374 (P00374 whole entry, looked up): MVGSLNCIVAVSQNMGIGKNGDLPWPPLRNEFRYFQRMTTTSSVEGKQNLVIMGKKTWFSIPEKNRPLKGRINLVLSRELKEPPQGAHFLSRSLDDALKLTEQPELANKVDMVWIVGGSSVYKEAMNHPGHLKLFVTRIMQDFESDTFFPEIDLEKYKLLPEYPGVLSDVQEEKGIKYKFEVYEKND
Sequence of UniProt Q9Y485 (Q9Y485 whole entry, looked up): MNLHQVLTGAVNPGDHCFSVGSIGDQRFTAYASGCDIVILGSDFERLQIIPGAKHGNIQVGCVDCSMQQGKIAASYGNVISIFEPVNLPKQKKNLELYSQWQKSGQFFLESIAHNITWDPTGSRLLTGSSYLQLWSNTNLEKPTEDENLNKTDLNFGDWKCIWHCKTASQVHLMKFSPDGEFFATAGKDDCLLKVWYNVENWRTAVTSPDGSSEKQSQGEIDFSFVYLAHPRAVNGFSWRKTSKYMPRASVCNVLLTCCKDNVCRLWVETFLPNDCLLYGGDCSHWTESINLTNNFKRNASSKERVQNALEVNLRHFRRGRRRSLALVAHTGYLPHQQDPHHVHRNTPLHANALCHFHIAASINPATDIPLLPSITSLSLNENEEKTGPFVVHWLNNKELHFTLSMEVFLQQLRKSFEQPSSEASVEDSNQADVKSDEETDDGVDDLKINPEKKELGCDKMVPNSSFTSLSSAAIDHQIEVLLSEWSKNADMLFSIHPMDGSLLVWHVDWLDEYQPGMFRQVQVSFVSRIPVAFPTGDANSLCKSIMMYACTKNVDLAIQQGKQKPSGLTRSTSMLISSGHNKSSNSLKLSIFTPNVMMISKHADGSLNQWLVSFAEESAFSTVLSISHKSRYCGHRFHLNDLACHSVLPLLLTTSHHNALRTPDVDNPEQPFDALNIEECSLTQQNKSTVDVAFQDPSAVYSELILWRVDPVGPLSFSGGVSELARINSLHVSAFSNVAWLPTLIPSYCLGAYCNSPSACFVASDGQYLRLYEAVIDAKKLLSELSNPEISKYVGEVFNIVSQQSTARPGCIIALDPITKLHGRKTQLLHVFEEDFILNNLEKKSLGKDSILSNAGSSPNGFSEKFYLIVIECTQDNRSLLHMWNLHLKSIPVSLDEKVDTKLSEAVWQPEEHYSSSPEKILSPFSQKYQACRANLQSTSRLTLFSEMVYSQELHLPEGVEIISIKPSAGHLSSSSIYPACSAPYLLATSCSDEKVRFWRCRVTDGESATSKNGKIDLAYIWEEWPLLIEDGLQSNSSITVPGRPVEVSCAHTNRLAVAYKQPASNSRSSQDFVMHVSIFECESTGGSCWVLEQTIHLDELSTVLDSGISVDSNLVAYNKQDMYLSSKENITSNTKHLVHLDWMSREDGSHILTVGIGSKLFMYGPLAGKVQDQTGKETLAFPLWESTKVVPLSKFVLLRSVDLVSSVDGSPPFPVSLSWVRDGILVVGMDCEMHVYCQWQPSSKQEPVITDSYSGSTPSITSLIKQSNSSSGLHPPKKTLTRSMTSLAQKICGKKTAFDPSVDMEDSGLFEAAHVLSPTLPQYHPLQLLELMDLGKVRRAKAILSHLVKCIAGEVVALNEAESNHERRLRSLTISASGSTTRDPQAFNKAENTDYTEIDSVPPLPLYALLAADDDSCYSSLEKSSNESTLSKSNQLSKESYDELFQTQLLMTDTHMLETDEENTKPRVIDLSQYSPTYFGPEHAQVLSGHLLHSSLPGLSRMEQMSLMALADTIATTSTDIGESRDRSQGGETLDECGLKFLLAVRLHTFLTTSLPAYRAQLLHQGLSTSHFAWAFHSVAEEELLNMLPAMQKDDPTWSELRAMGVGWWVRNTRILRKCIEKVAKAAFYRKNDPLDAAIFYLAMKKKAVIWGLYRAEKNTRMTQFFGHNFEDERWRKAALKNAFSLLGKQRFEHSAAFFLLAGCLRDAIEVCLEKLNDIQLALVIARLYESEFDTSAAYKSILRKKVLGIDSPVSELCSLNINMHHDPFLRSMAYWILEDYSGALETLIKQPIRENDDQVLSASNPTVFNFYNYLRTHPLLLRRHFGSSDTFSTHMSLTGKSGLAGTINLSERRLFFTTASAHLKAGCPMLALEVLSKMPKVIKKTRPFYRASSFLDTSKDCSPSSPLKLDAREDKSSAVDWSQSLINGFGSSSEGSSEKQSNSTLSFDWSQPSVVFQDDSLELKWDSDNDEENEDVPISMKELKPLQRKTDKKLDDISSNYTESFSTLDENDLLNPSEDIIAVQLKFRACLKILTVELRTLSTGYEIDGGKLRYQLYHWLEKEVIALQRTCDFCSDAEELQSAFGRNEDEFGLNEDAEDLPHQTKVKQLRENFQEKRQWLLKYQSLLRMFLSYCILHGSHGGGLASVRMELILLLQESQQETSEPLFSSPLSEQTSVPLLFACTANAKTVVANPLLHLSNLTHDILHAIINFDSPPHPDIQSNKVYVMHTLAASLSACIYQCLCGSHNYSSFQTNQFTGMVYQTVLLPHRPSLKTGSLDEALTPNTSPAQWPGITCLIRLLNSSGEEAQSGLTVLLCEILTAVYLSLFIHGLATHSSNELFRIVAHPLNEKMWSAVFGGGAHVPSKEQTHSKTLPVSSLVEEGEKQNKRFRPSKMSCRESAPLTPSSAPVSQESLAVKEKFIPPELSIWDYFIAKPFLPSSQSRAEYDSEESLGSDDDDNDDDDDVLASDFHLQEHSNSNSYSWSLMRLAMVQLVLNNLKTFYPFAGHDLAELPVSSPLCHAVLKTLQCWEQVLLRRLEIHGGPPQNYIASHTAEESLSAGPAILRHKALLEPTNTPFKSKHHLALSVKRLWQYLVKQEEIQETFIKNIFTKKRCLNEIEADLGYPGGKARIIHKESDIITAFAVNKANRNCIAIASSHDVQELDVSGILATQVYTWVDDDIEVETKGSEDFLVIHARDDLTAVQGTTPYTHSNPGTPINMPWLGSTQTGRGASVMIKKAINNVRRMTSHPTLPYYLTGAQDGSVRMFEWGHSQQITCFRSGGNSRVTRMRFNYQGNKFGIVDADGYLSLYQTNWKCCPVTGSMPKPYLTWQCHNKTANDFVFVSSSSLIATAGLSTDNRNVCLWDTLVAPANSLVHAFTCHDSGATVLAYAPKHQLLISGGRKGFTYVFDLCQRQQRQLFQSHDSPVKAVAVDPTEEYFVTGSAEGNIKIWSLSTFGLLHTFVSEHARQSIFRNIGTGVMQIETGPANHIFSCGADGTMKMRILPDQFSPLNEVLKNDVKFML
Sequence of UniProt Q9Y5Q0 (Q9Y5Q0 whole entry, looked up): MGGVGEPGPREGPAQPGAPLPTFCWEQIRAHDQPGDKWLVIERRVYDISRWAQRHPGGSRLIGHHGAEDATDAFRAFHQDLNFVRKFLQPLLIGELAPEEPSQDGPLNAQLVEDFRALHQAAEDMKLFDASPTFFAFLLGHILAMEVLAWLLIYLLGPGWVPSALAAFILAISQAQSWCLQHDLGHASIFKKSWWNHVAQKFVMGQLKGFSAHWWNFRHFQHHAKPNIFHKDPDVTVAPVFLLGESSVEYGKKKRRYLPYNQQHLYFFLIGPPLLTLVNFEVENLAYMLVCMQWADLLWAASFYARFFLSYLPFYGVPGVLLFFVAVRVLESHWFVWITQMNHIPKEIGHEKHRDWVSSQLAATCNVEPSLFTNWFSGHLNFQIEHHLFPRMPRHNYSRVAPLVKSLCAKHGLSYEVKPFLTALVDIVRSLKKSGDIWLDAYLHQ
Sequence of UniProt Q9NVR5 (Q9NVR5 whole entry, looked up): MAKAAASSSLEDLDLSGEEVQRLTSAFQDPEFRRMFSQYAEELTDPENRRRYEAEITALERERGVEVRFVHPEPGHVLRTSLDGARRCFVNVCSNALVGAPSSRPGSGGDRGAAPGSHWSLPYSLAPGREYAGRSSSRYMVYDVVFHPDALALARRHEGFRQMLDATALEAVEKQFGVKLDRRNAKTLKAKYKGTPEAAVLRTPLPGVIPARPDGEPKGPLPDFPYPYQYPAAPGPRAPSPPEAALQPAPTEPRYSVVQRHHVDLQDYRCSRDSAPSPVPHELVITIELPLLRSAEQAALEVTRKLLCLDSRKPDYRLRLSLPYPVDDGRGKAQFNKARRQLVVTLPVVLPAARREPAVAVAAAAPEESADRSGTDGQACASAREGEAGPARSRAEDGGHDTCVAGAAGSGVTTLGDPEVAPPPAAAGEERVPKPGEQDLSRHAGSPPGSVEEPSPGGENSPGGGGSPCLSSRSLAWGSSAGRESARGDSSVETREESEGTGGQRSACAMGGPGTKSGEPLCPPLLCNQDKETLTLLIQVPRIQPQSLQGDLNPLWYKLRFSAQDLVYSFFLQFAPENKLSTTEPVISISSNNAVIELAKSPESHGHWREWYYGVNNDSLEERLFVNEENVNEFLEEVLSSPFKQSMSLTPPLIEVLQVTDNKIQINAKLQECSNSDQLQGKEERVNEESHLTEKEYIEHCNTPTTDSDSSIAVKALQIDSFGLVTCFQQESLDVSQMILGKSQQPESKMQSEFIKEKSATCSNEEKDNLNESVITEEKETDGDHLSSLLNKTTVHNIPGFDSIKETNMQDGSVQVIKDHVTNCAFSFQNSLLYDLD

| Target | log2 fold change (IRAK-1-4 Inhibitor I) | log2 fold change (ibrutinib) | log2 fold change [1] | log2 fold change (ralimetinib) | log2 fold change [2] | log2 fold change [3] | log2 fold change [4] | log2 fold change (pinometostat) | log2 fold change [5] | log2 fold change [6] | log2 fold change [7] | log2 fold change [8] | log2 fold change [9] | log2 fold change [10] | log2 fold change (Nexturastat A) | log2 fold change (vemurafenib) | log2 fold change [11] | log2 fold change [12] | log2 fold change (givinostat) | log2 fold change (barasertib) |
| --- | --- | --- | --- | --- | --- | --- | --- | --- | --- | --- | --- | --- | --- | --- | --- | --- | --- | --- | --- | --- |
| CUX1 isoform 3 (UniProt P39880) | 0.019 | -0.033 | -0.032 | -0.065 | -0.047 | 0.008 | 0.116 | -0.018 | 0.015 | 0.153 | -0.039 | 0.016 | 0 | -0.001 | -0.013 | 0.043 | 0.025 | 0.065 | 0.002 | 0.013 |
| CTSC (UniProt P53634) | 0.008 | 0.011 | -0.003 | -0.034 | 0.016 | -0.061 | 0.015 | -0.031 | -0.018 | -0.038 | -0.113 | 0.001 | 0.059 | -0.003 | -0.009 | 0.035 | 0.01 | 0.03 | 0.017 | 0.023 |
| FAAP100 (UniProt Q0VG06) | 0.026 | -0.247 | -0.025 | -0.065 | -0.085 | -0.043 | -0.05 | 0.013 | -0.097 | 0.055 | -0.004 | -0.001 | -0.039 | 0.066 | -0.327 (active) | 0 | -0.033 | 0.167 | 0.024 | 0.051 |
| EEF1AKNMT (UniProt Q8N6R0) | -0.081 | -0.116 | -0.026 | 0.141 | -0.097 | -0.199 | 0.127 | 0.354 (active) | -0.029 | 0.13 | 0.078 | -0.037 | 0.031 | 0.026 | -0.026 | 0.084 | 0.062 | 0.075 | 0.04 | 0.076 |
| CYFIP1 (UniProt Q7L576) | -0.001 | -0.019 | -0.07 | -0.013 | -0.056 | -0.042 | -0.013 | 0.001 | 0.009 | 0.026 | 0.012 | 0.005 | 0.017 | 0.035 | -0.043 | 0.026 | 0.019 | 0.006 | -0.005 | 0.038 |
| FADS3 (UniProt Q9Y5Q0) | 0.029 | 0.018 | -0.031 | -0.064 | -0.121 | -0.011 | 0.102 | 0.038 | -0.033 | 0.054 | 0.031 | -0.002 | -0.012 | 0.031 | -0.096 | 0.01 | 0.026 | -0.069 | -0.108 | 0.042 |
| DHPS (UniProt P49366) | 0.011 | -0.004 | 0.02 | -0.04 | -0.043 | 0.047 | -0.012 | -0.095 | 0.008 | -0.027 | -0.074 | 0.016 | 0.034 | 0.161 | -0.079 | 0.067 | 0.008 | -0.015 | -0.001 | 0.01 |
| DHFR (UniProt P00374) | -0.065 | -0.008 | -0.06 | 0.192 | -0.044 | 0.101 | 0.083 | 0.255 | -0.114 | 0.2 | -0.069 | 0.003 | -0.086 | -0.074 | 0.232 | 0.044 | 0.001 | 0.17 | 0.162 | 0.068 |
| DDX46 (UniProt Q7L014) | -0.113 | -0.034 | -0.299 | -0.095 | -0.18 | -0.034 | 0.026 | -0.066 | -0.107 | 0.152 | 0.123 | -0.117 | 0 | 0.069 | -0.069 | 0.099 | 0.136 | 0.001 | 0.171 | 0.13 |
| EVC2 (UniProt Q86UK5) | 0.052 | 0.032 | -0.061 | -0.15 | 0.038 | 0.064 | 0.038 | -0.011 | 0.091 | -0.014 | -0.263 | -0.146 | -0.006 | -0.018 | 0.046 | -0.073 | -0.054 | 0.16 | 0.06 | -0.064 |
| DDOST (UniProt P39656) | -0.038 | -0.027 | 0.057 | 0.156 | 0.015 | -0.081 | -0.036 | 0.015 | 0.024 | -0.041 | 0.03 | -0.013 | -0.031 | 0.016 | -0.01 | 0.003 | -0.006 | -0.001 | 0.006 | 0.008 |
| FAM114A2 (UniProt Q9NRY5) | 0.038 | -0.03 | 0.013 | -0.017 | -0.135 | -0.201 | 0.004 | 0.005 | -0.01 | -0.059 | 0.007 | 0.03 | 0.038 | 0.022 | -0.053 | 0.001 | 0.061 | -0.058 | -0.017 | 0.01 |
| EXOC1 (UniProt Q9NV70) | -0.085 | -0.015 | -0.033 | 0.112 | -0.151 | -0.419 (active) | 0.018 | 0.214 | 0.052 | 0.071 | -0.026 | -0.01 | 0.019 | 0.027 | 0.115 | -0.023 | 0.028 | 0.08 | 0.07 | 0.082 |
| DMXL1 (UniProt Q9Y485) | -0.005 | 0.002 | -0.035 | 0.028 | -0.085 | -0.231 | 0.019 | 0.042 | -0.005 | 0.069 | -0.075 | -0.004 | 0.025 | 0.017 | 0.044 | 0.008 | 0.032 | 0.043 | 0.076 | 0.068 |
| DNAJB1 (UniProt P25685) | -0.059 | -0.011 | -0.017 | 0 | -0.012 | -0.015 | -0.065 | -0.086 | -0.004 | 0.022 | 0.015 | -0.045 | -0.003 | 0.086 | -0.03 | 0.009 | 0.028 | -0.051 | 0.024 | 0.024 |
| DNAAF2 (UniProt Q9NVR5) | -0.02 | -0.023 | 0.014 | 0.022 | 0.013 | -0.025 | -0.054 | -0.023 | 0 | -0.013 | -0.037 | -0.043 | -0.046 | -0.038 | -0.034 | 0.043 | -0.038 | -0.065 | 0 | -0.009 |

Source: the supplement of paper PMC10849652
